# Biological target: Eukaryotic translation initiation factor 3 subunit I (UniProt P40217)
# Test: cross-link between two proteins; cross-linking mass spectrometry
# Eukaryotic translation initiation factor 3 subunit A, P38249, sequence (P38249 whole entry): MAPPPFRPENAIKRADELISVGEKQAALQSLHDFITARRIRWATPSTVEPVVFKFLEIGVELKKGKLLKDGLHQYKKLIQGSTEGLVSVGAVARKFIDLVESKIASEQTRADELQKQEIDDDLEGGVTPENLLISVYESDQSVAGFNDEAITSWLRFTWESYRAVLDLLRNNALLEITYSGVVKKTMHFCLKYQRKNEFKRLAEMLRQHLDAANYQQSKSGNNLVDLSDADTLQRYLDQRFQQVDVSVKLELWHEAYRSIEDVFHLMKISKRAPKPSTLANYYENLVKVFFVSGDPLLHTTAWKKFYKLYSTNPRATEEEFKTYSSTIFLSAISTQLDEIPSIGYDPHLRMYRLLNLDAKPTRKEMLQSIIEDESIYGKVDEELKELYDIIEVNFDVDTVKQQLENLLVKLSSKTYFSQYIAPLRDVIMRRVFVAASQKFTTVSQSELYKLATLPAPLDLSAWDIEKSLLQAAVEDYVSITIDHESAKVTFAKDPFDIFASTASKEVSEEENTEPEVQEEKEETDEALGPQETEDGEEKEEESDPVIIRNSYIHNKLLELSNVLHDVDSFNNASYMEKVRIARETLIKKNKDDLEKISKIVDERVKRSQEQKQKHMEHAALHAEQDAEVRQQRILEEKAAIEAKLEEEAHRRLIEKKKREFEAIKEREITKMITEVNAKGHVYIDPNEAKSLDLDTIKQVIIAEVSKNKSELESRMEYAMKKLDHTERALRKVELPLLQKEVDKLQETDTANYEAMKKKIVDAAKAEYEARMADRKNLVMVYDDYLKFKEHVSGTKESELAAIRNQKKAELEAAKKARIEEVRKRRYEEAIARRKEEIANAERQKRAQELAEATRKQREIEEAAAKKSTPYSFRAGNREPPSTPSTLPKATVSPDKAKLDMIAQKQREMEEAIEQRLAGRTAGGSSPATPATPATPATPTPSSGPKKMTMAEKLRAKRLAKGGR
# Eukaryotic translation initiation factor 3 subunit I, sequence (P40217 whole entry): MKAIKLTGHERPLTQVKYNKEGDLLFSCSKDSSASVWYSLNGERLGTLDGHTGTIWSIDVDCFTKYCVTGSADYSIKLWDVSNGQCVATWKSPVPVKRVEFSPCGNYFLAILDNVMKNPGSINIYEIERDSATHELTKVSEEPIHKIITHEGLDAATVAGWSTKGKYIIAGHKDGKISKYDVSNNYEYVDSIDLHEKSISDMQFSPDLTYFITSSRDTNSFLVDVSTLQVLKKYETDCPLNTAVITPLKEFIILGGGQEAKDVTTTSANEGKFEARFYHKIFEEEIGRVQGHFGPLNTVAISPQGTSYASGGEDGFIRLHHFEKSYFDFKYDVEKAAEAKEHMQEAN
substance,measurement,value
"Eukaryotic translation initiation factor 3 subunit A, P38249",listed as a hit,yes
